Data from PubChem BioAssay (NCATS).
Inconclusive results are not listed. The source made the active and inactive calls. Unless noted, calls follow the shape of the dose curve; as a rule, active = well fitted curve in the direction sought with a large enough effect; inconclusive = small, poorly fitted or top-dose-only effect, or another doubt; inactive = no such curve, though single readings can be large; an effect the other way counts as inactive or inconclusive.

What was measured:
[1] = Cell Viability - BJ (AID 421; calls by dose curve;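 also: potency is read from the fitted curve at half-maximal effect; cells exposed to compound for 40 hours at 37 °C before readout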); conditions: BJ fibroblast viability, qHTS
Summary of the method: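 Luminescent ATP signal (CellTiter-Glo, 20 min at room temperature) served as the read-out of viable BJ cells after 40 hours of compound treatment. Responses were scaled between DMSO and 100 uM tamoxifen, and AC50 values were obtained by Hill modeling.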

[2] = Cell Viability - Jurkat (AID 426;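 active = dose-dependent loss of cell ATP signal giving a full or clear fitted curve, ranked by lower potency value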;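 also: potency is read from the fitted curve at half-maximal effect; cells exposed to compound for 40 hours at 37 °C before ATP read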); conditions: qHTS
Summary of the method: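 Cytotoxicity was scored as loss of cellular ATP, measured by luciferase-based luminescence, in Jurkat clone E6-1 cells after 40 h compound treatment; tamoxifen and doxorubicin served as positive controls.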

[3] = Cell Viability - Hek293 (AID 427;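 active = compounds whose dose-response curve shows a full or clear partial loss of cell viability, called from curve shape rather than a numeric limit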;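 also: potency is read from the fitted curve at half-maximal effect; cells exposed to compound for 40 hours at 37 °C before reading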); conditions: qHTS
Summary of the method: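 Luminescent ATP read-out (CellTiter-Glo, 20 min RT) after 40 hr compound exposure at 37 °C in complete medium. Signal normalized to DMSO (basal) and 100 uM tamoxifen (100% inhibition); concentration-response fitted with the standard Hill equation to give AC50.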

[4] = Cell Viability - HepG2 (AID 433; calls by dose curve;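 also: potency is read from the fitted curve at half-maximal effect; potency for ATP loss meaning cytotoxicity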); conditions: qHTS
Summary of the method: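 ATP luminescence (CellTiter-Glo) after 40 h compound exposure, 37 °C, HepG2, 1500 cells/well, complete medium. Normalized: DMSO = basal, 100 uM tamoxifen = 100% inhibition. AC50 via standard Hill equation.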

[5] = Cell Viability - MRC5 (AID 434; calls by dose curve;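 also: potency is read from the fitted curve at half-maximal effect; cells exposed to compound for 40 hours at 37 °C; potency reflects cytotoxicity seen as loss of intracellular ATP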); conditions: MRC5 lung fibroblast viability, qHTS
Summary of the method: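 ATP luminescence read-out (CellTiter-Glo, 20 min RT) after 40 hr, 37 °C compound exposure of 1500 MRC5 cells/well. Data normalized to DMSO (basal) and 100 uM tamoxifen (100% inhibition); AC50 from standard Hill equation.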

[6] = Cell Viability - SK-N-SH (AID 435; calls by dose curve; also: potency is read from the fitted curve at half-maximal effect); conditions: SK-N-SH neuroblastoma cell viability qHTS
Summary of the method: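 CellTiter-Glo ATP luminescence, 20 min RT read; cells pre-plated 5 hr, compound 40 hr at 37 °C, 1500 cells/well, complete medium. Normalized DMSO = 0, 100 uM tamoxifen = 100% inhibition; Hill-fit AC50.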

[7] = target: Mitogen-activated protein kinase 10 (Mus musculus) (UniProt Q61831); assay: JNK3 AlphaScreen Assay (AID 530; active = well fitted curve in either direction with a large enough effect, not every such curve was filed as active;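 also: kinase came from lysate of stimulated human HepG2 cells; signal reports phosphorylation of biotinylated GST-cJun 1-79 at Ser73 with 10 µM ATP; % is scaled to controls: 0 for no effect and ±100 for the full control effect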); conditions: JNK3 lysate, c-Jun phosphorylation; series mostly up to 57.1 µM
Summary of the method: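 HepG2 lysate (IL-1b/TNFa pre-activated) + biotin-GST-cJun 1-79 + anti-pSer73 cJun; cpd titration, 15 min RT; ATP 10 uM start; Tris pH 7.6, MgCl2, DTT, vanadate; beads in EDTA buffer; AlphaScreen.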

[8] = Cell Viability - N2a (AID 540); conditions: N2a mouse neuroblastoma cell viability; activity change, negative = cytotoxicity: at 92.2 µM (top of the series);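 also: plate controls were DMSO alone for no effect and tamoxifen control for full effect; nearly all actives have a fitted effect of over 45% in size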
Summary of the method: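 In this qHTS cytotoxicity screen, ATP-dependent luciferase luminescence reports viable N2a cells after a 40 hr compound exposure in complete culture medium. Potencies are AC50 values from standard Hill equation fits.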

[9] = Cell Viability - NIH 3T3 (AID 541); conditions: NIH 3T3 cell viability, qHTS; activity change, negative = cytotoxicity: at 92.2 µM (top of the series);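 also: plate controls were DMSO alone for no effect and tamoxifen positive control for full effect; nearly all actives have a fitted effect of over 25% in size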
Summary of the method: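 In this cytotoxicity screen, acute toxicity is scored as an ATP drop measured by CellTiter-Glo in NIH 3T3 fibroblasts following a 40 hr, 37 °C incubation with compound.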

[10] = Cell Viability - HUV-EC-C (AID 542); conditions: HUV-EC-C endothelial cell viability, qHTS; series mostly up to 92.2 µM; also: % is scaled to controls: 0 for no effect and ±100 for the full control effect; nearly all actives have a fitted effect of over 35% in size
Summary of the method: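 Concentration-dependent ATP loss in HUV-EC-C cells is the measure. Exposure lasts 40 hr at 37 °C; luminescence follows CellTiter-Glo addition, and Hill fits give AC50.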

[11] = Cell Viability - H-4-II-E (AID 543); conditions: H-4-II-E rat hepatoma viability; series mostly up to 92.2 µM; also: % is scaled to controls: 0 for no effect and ±100 for the full control effect; nearly all actives have a fitted effect of over 35% in size
Summary of the method: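 AC50 from Hill-modelled qHTS concentration-response curves. H-4-II-E rat hepatoma cells in complete medium, 40 hr exposure at 37 °C, viability by CellTiter-Glo ATP luminescence.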

[12] = Cell Viability - SH-SY5Y (AID 544); conditions: SH-SY5Y neuroblastoma cell viability; viability change, negative = cytotoxic: at 92.2 µM (top of the series); also: nearly all actives have a fitted effect of over 55% in size
Summary of the method: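 Quantitative HTS in SH-SY5Y neuroblastoma cells, 40 hr treatment at 37 °C, ATP content by luciferase luminescence; AC50 from Hill fits.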

[13] = Cell Viability - Renal Proximal Tubule (AID 545); conditions: renal proximal tubule cells viability, primary cells of rat origin; series mostly up to 91.7 µM; also: nearly all actives have a fitted effect of over 40% in size
Summary of the method: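 Rat kidney proximal tubule cells, freshly isolated; 1000 cells/well, 5 hr settle, compound 40 hr 37 °C. CellTiter-Glo 20 min RT, luminescence read. AC50 by standard Hill fit.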

[14] = Cell Viability - Mesenchymal (AID 546); conditions: mesenchymal cells viability, qHTS; series mostly up to 91.7 µM;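 also: cells exposed to compound for 40 hours before reading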
Summary of the method: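 Human renal mesenchymal cells (glomerulus-derived), 1000 cells/well, 5 hr 37 °C pre-incubation; compound 40 hr, 37 °C; CellTiter-Glo, 20 min RT; luminescence; AC50 via Hill equation.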

[15] = Cellular Toxicity (caspase-3) HepG2 (AID 654); conditions: HepG2 caspase-3 activation, luminescence; series mostly up to 92.2 µM;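 also: cells exposed to compound for 16 hours before reading; 0% = DMSO alone and 100% = caspase signal from 100 µM tamoxifen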
Summary of the method: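 Concentration-response AC50 values reflect caspase-3/7 induction in HepG2 cells after 16 hours of compound exposure, quantified by luminescence from liberated aminoluciferin and referenced to 100 uM tamoxifen as full stimulation.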

[16] = Cellular Toxicity (caspase-3) Jurkat (AID 655); conditions: Jurkat caspase-3 activation, luminescence; caspase-3 activation: at 92.2 µM (top of the series), DMSO = 0%, tamoxifen = 100%;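 also: cells exposed to compound for 16 h at 37 °C before reading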
Summary of the method: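 Luminescent caspase-3/7 readout (aminoluciferin substrate cleavage) in human T-cell leukemia Jurkat cells after 16 hr compound exposure. Concentration-response normalized to DMSO and 100 uM tamoxifen; AC50 by standard Hill equation.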

[17] = Cellular Toxicity (caspase-3) HUV-EC-C (AID 656); conditions: HUV-EC-C cells, caspase-3 activation (apoptosis), vehicle = 0, 100 µM tamoxifen = 100%; series mostly up to 92.2 µM
Summary of the method: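 Luminescent caspase-3/7 activation (aminoluciferin substrate cleavage) in HUV-EC-C cells after 16 hr compound exposure, 37°C. Signal normalized to DMSO basal and 100 uM tamoxifen as 100%; AC50 from concentration-response fitted with the Hill equation.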

[18] = Cellular Toxicity (caspase-3) SHSY5Y (AID 657); conditions: SH-SY5Y caspase-3 activation, DMSO zero, 10 µM staurosporine = 100%; series mostly up to 91.7 µM;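 also: cells exposed to compound for 16 hours at 37 °C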
Summary of the method: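 Luminescent caspase-3/7 readout (aminoluciferin release) in SH-SY5Y cells after 16 h compound exposure in complete medium. Activity scaled between DMSO basal and 10 uM staurosporine as 100%; concentration-response fitted to Hill equation for AC50.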

[19] = Cellular Toxicity (caspase-3) BJ (AID 658); conditions: BJ fibroblasts, luminescence, normalized: DMSO 0%, staurosporine 100%; series mostly up to 91.7 µM
Summary of the method: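 qHTS, BJ fibroblasts, 1000 cells/well; 5 hr preincubation, 16 hr compound, 37 °C; Caspase-Glo 3/7 reagent, 1 hr RT; luminescence. DMSO = 0%, 10 uM staurosporine = 100%. Hill-equation AC50.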

[20] = Cellular Toxicity (caspase-3) MRC-5 (AID 659); conditions: MRC-5 cells, luminescence, normalized: DMSO 0%, 10 µM staurosporine 100%; series mostly up to 91.7 µM;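 also: cells exposed to compound for 16 h at 37 °C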
Summary of the method: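 MRC-5 fibroblasts, 1500/well; 16 h cpd, 37 °C; Caspase-Glo 3/7, 1 h RT; lumi read. Norm: DMSO = 0%, 10 uM staurosporine = 100%. Hill-fit AC50 from qHTS conc-response.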

O=C(O)c1cccc(Cl)c1Cl
inactive: Potency [1] > 92 µM | Potency [2] > 92 µM | Potency [3] > 92 µM | Potency [4] > 92 µM | Potency [5] > 92 µM | Potency [6] > 92 µM | outcome [7] | activity change, negative = cytotoxicity [8] -7.38% | Potency [9] | Potency [10] | Potency [11] | Potency [12] | Potency [13] | Potency [14] | Potency [15] | caspase-3 activation [16] 0.107% | outcome [17] | outcome [18] | outcome [19] | outcome [20]

C=C(C)C(=O)OCCCCCC
inactive: Potency [1] > 92 µM | Potency [2] > 92 µM | Potency [3] > 92 µM | Potency [4] > 92 µM | Potency [5] > 92 µM | Potency [6] > 92 µM | outcome [7] | activity change, negative = cytotoxicity [8] -2.36% | Potency [9] | Potency [10] | Potency [11] | Potency [12] | Potency [13] | Potency [14] | Potency [15] | caspase-3 activation [16] 2.29% | outcome [17] | outcome [18] | outcome [19] | outcome [20]

Cc1cccc(C)c1[N+](=O)[O-]
inactive: Potency [1] > 92 µM | Potency [2] > 92 µM | Potency [3] > 92 µM | Potency [4] > 92 µM | Potency [5] > 92 µM | Potency [6] > 92 µM | outcome [7] | activity change, negative = cytotoxicity [8] -11.3% | Potency [9] | Potency [10] | Potency [11] | Potency [12] | Potency [13] | Potency [14] | Potency [15] | caspase-3 activation [16] 0.339% | outcome [17] | outcome [18] | outcome [19] | outcome [20]

CC/C(C)=N/O
inactive: Potency [1] > 92 µM | Potency [2] > 92 µM | Potency [3] > 92 µM | Potency [4] > 92 µM | Potency [5] > 92 µM | Potency [6] > 92 µM | outcome [7] | activity change, negative = cytotoxicity [8] 3.53% | Potency [9] | Potency [10] | Potency [11] | Potency [12] | Potency [13] | Potency [14] | Potency [15] | caspase-3 activation [16] -0.144% | outcome [17] | outcome [18] | outcome [19] | outcome [20]

CNC(=O)N(c1ccccc1)c1ccccc1
inactive: Potency [1] > 92 µM | Potency [2] > 92 µM | Potency [3] > 92 µM | Potency [4] > 92 µM | Potency [5] > 92 µM | Potency [6] > 92 µM | outcome [7] | activity change, negative = cytotoxicity [8] -1.02% | Potency [9] | Potency [10] | Potency [11] | Potency [12] | Potency [13] | Potency [14] | Potency [15] | caspase-3 activation [16] 1.82% | outcome [17] | outcome [18] | outcome [19]

FC(F)(F)c1ccccc1Cl
inactive: Potency [1] > 92 µM | Potency [2] > 92 µM | Potency [3] > 92 µM | Potency [4] > 92 µM | Potency [5] > 92 µM | Potency [6] > 92 µM | outcome [7] | activity change, negative = cytotoxicity [8] -3.42% | Potency [9] | Potency [10] | Potency [11] | Potency [12] | Potency [13] | Potency [14] | Potency [15] | caspase-3 activation [16] 2.68% | outcome [17] | outcome [18] | outcome [19]

OCCO
inactive: Potency [1] > 92 µM | Potency [2] > 92 µM | Potency [3] > 92 µM | Potency [4] > 92 µM | Potency [5] > 92 µM | Potency [6] > 92 µM | outcome [7] | activity change, negative = cytotoxicity [8] -12.9% | Potency [9] | Potency [10] | Potency [11] | Potency [12] | Potency [13] | Potency [14] | Potency [15] | caspase-3 activation [16] 1.1% | outcome [17] | outcome [18] | outcome [19] | outcome [20]

CC1CCC2CC1C2(C)C (stereo not drawn)
inactive: Potency [1] > 92 µM | Potency [2] > 92 µM | Potency [3] > 92 µM | Potency [4] > 92 µM | Potency [5] > 92 µM | Potency [6] > 92 µM | outcome [7] | activity change, negative = cytotoxicity [8] -4.47% | Potency [9] | Potency [10] | Potency [11] | Potency [12] | Potency [13] | Potency [14] | Potency [15] | caspase-3 activation [16] -1.25% | outcome [17] | outcome [18] | outcome [19] | outcome [20]

NC(=O)/N=N/C(N)=O
inactive: Potency [1] > 92 µM | Potency [2] > 92 µM | Potency [3] > 92 µM | Potency [4] > 92 µM | Potency [5] > 92 µM | Potency [6] > 92 µM | outcome [7] | activity change, negative = cytotoxicity [8] 10.3% | Potency [9] | Potency [10] | Potency [11] | Potency [12] | Potency [13] | Potency [14] | Potency [15] | caspase-3 activation [16] -2.04% | outcome [17] | outcome [18] | outcome [19] | outcome [20]

C1CCCC1
inactive: Potency [1] > 92 µM | Potency [2] > 92 µM | Potency [3] > 92 µM | Potency [4] > 92 µM | Potency [5] > 92 µM | Potency [6] > 92 µM | outcome [7] | activity change, negative = cytotoxicity [8] 7.78% | Potency [9] | Potency [10] | Potency [11] | Potency [12] | Potency [13] | Potency [14] | Potency [15] | caspase-3 activation [16] -0.234% | outcome [17] | outcome [18] | outcome [19] | outcome [20]

C(=C/c1ccccc1)/c1ccccc1
inactive: Potency [1] > 92 µM | Potency [2] > 92 µM | Potency [3] > 92 µM | Potency [4] > 92 µM | Potency [5] > 92 µM | Potency [6] > 92 µM | outcome [7] | activity change, negative = cytotoxicity [8] -0.717% | Potency [9] | Potency [10] | Potency [11] | Potency [12] | Potency [13] | Potency [14] | Potency [15] | caspase-3 activation [16] 0.745% | outcome [17] | outcome [18] | outcome [19] | outcome [20]
